Measurements: PubChem BioAssay AID1159580 (chemical genetic matrix, 2015)
“And” between values parts separate entries of the source, which are not always exact repeats. Equal entries are not always repeated. In all, about 5,500 compounds went through this assay and about 2,000 (36%) were called active. About 18% were inconclusive and are not listed. No stated cut-off is given here; in the data, active means normalized growth mostly below about 0.91 (no sharp cut-off); inconclusive means no clear call, values can overlap the other calls; inactive means mostly above about 0.92. The list shows a part of the results.

Test: chemical genetic growth profiling, strain panel (AID 1159580);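 further: tested at 20 µM; growth read once vehicle control cultures reached saturation at 30 °C; 1 = growth at the plate median or of vehicle wells; lower values mean less growth of the strain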
Details: growth OD
[1] = S. cerevisiae deletion strains, locus YAL013W, strain DEP1, active compounds read low
[2] = S. cerevisiae deletion strains, locus YBR021W, strain FUR4, active compounds read low
[3] = S. cerevisiae deletion strains, locus YBR229C, strain ROT2, active compounds read low
[4] = S. cerevisiae deletion strains, locus YCL029C, strain bik1, active compounds read low
[5] = S. cerevisiae deletion strains, locus YDL035C, strain GPR1, active compounds read low
[6] = S. cerevisiae deletion strains, locus YDL074C, strain BRE1, active compounds read low
[7] = S. cerevisiae deletion strains, locus YDL101C, strain DUN1, active compounds read low
[8] = S. cerevisiae deletion strains, locus YDL134C, strain PPH21, active compounds read low
[9] = S. cerevisiae deletion strains, locus YDL185W, strain tfp1, active compounds read low
[10] = S. cerevisiae deletion strains, locus YDL192W, strain arf1, active compounds read low
[11] = S. cerevisiae deletion strains, locus YDR101C, strain arx1, active compounds read low
[12] = S. cerevisiae deletion strains, locus YDR150W, strain NUM1, active compounds read low
[13] = S. cerevisiae deletion strains, locus YDR162C, strain NBP2, active compounds read low
[14] = S. cerevisiae deletion strains, locus YDR318W, strain mcm21, active compounds read low
[15] = S. cerevisiae deletion strains, locus YDR388W, active compounds read low
[16] = S. cerevisiae deletion strains, locus YDR502C, strain sam2, active compounds read low
[17] = S. cerevisiae deletion strains, locus YEL061C, strain CIN8, active compounds read low
[18] = S. cerevisiae deletion strains, locus YER110C, active compounds read low
[19] = S. cerevisiae deletion strains, locus YER155C, strain BEM2, active compounds read low
[20] = S. cerevisiae deletion strains, locus YER167W, strain BCK2, active compounds read low
[21] = S. cerevisiae deletion strains, locus YGL078C, strain dbp3, active compounds read low
[22] = S. cerevisiae deletion strains, locus YGL086W, strain mad1, active compounds read low
[23] = S. cerevisiae deletion strains, locus YGL248W, strain PDE1, active compounds read low
[24] = S. cerevisiae deletion strains, locus YGR078C, strain PAC10, active compounds read low
[25] = S. cerevisiae deletion strains, locus YGR135W, strain pre9, active compounds read low
[26] = S. cerevisiae deletion strains, locus YGR229C, strain SMI1, active compounds read low
[27] = S. cerevisiae deletion strains, locus YGR252W, strain gcn5, active compounds read low
[28] = S. cerevisiae deletion strains, locus YHR030C, strain SLT2, active compounds read low
[29] = S. cerevisiae deletion strains, locus YHR079C, strain IRE1 (second series), active compounds read low
[30] = S. cerevisiae deletion strains, locus YHR079C, strain IRE1, active compounds read low
[31] = S. cerevisiae deletion strains, locus YHR094C, strain hxt1, active compounds read low
[32] = S. cerevisiae deletion strains, locus YHR129C, strain ARP1, active compounds read low
[33] = S. cerevisiae deletion strains, locus YHR200W, strain rpn10, active compounds read low
[34] = S. cerevisiae deletion strains, locus YIL066C, strain RNR3, active compounds read low
[35] = S. cerevisiae deletion strains, locus YIL073C, strain SPO22, active compounds read low
[36] = S. cerevisiae deletion strains, locus YIL125W, strain kgd1, active compounds read low
[37] = S. cerevisiae deletion strains, locus YIR030C, strain dcg1, active compounds read low
[38] = S. cerevisiae deletion strains, locus YJL095W, strain BCK1, active compounds read low
[39] = S. cerevisiae deletion strains, locus YJL134W, strain LCB3, active compounds read low
[40] = S. cerevisiae deletion strains, locus YJL168C, strain set2, active compounds read low
[41] = S. cerevisiae deletion strains, locus YJL187C, strain SWE1 (second series), active compounds read low
[42] = S. cerevisiae deletion strains, locus YJR043C, strain POL32, active compounds read low
[43] = S. cerevisiae deletion strains, locus YJR066W, strain TOR1, active compounds read low
[44] = S. cerevisiae deletion strains, locus YJR075W, strain HOC1, active compounds read low
[45] = S. cerevisiae deletion strains, locus YKL009W, strain mrt4, active compounds read low
[46] = S. cerevisiae deletion strains, locus YKL068W, active compounds read low
[47] = S. cerevisiae deletion strains, locus YKL085W, strain MDH1 (second series), active compounds read low
[48] = S. cerevisiae deletion strains, locus YKL085W, strain MDH1, active compounds read low
[49] = S. cerevisiae deletion strains, locus YKL190W, strain CNB1, active compounds read low
[50] = S. cerevisiae deletion strains, locus YKR001C, strain vps1, active compounds read low
[51] = S. cerevisiae deletion strains, locus YLR039C, strain RIC1, active compounds read low
[52] = S. cerevisiae deletion strains, locus YLR058C, strain SHM2, active compounds read low
[53] = S. cerevisiae deletion strains, locus YLR102C, strain apc9, active compounds read low
[54] = S. cerevisiae deletion strains, locus YLR113W, strain HOG1, active compounds read low
[55] = S. cerevisiae deletion strains, locus YLR262C, strain YPT6, active compounds read low
[56] = S. cerevisiae deletion strains, locus YLR268W, strain sec22, active compounds read low
[57] = S. cerevisiae deletion strains, locus YLR330W, strain CHS5, active compounds read low
[58] = S. cerevisiae deletion strains, locus YLR342W, strain FKS1 (second series), active compounds read low
[59] = S. cerevisiae deletion strains, locus YLR371W, strain rom2, active compounds read low
[60] = S. cerevisiae deletion strains, locus YLR418C, strain cdc73, active compounds read low
[61] = S. cerevisiae deletion strains, locus YML016C, strain PPZ1, active compounds read low
[62] = S. cerevisiae deletion strains, locus YML032C, strain rad52, active compounds read low
[63] = S. cerevisiae deletion strains, locus YML124C, strain tub3, active compounds read low
[64] = S. cerevisiae deletion strains, locus YMR078C, strain ctf18, active compounds read low
[65] = S. cerevisiae deletion strains, locus YMR223W, strain ubp8, active compounds read low
[66] = S. cerevisiae deletion strains, locus YMR263W, strain SAP30, active compounds read low
[67] = S. cerevisiae deletion strains, locus YMR307W, strain GAS1, active compounds read low
[68] = S. cerevisiae deletion strains, locus YNL067W, strain RPL9B, active compounds read low
[69] = S. cerevisiae deletion strains, locus YNL128W, strain TEP1, active compounds read low
[70] = S. cerevisiae deletion strains, locus YNL153C, strain GIM3, active compounds read low
[71] = S. cerevisiae deletion strains, locus YNL233W, strain BNI4, active compounds read low
[72] = S. cerevisiae deletion strains, locus YNL250W, strain rad50, active compounds read low
[73] = S. cerevisiae deletion strains, locus YNL271C, strain bni1, active compounds read low
[74] = S. cerevisiae deletion strains, locus YNL298W, strain CLA4, active compounds read low
[75] = S. cerevisiae deletion strains, locus YNL307C, strain MCK1, active compounds read low
[76] = S. cerevisiae deletion strains, locus YNL322C, strain KRE1, active compounds read low
[77] = S. cerevisiae deletion strains, locus YNR052C, strain pop2, active compounds read low
[78] = S. cerevisiae deletion strains, locus YOL006C, strain TOP1, active compounds read low
[79] = S. cerevisiae deletion strains, locus YOL012C, strain htz1
[80] = S. cerevisiae deletion strains, locus YOL147C, strain pex11, active compounds read low
[81] = S. cerevisiae deletion strains, locus YOR061W, strain CKA2, active compounds read low
[82] = S. cerevisiae deletion strains, locus YOR069W, strain VPS5, active compounds read low
[83] = S. cerevisiae deletion strains, locus YOR144C, strain elg1, active compounds read low
[84] = S. cerevisiae deletion strains, locus YOR184W, strain ser1, active compounds read low
[85] = S. cerevisiae deletion strains, locus YOR231W, strain MKK1, active compounds read low
[86] = S. cerevisiae deletion strains, locus YOR316C, strain cot1, active compounds read low
[87] = S. cerevisiae deletion strains, locus YPL055C, strain LGE1, active compounds read low
[88] = S. cerevisiae deletion strains, locus YPL241C, strain CIN2, active compounds read low
[89] = S. cerevisiae deletion strains, locus YPL256C, strain CLN2, active compounds read low
[90] = S. cerevisiae deletion strains, locus YPR119W, strain clb2, active compounds read low
[91] = S. cerevisiae deletion strains, locus YPR141C, strain kar3, active compounds read low
[92] = S. cerevisiae deletion strains, locus YPR163C, strain tif3, active compounds read low
[93] = S. cerevisiae deletion strains, locus YPR167C, strain met16, active compounds read low
[94] = S. cerevisiae deletion strains, strain wtn01, active compounds read low
[95] = S. cerevisiae strains, strain wild type, active compounds read low

Measured: normalized growth

N[C@@H](Cc1cc(I)c(Oc2cc(I)c(O)c(I)c2)c(I)c1)C(=O)O
inactive: [1] 1.05 | [2] 1.07 | [3] 1.02 | [5] 1.04 | [6] 1.04 | [7] 1.04 | [8] 1.03 | [9] 1.03 | [11] 1.04 | [12] 1.06 | [13] 1.03 | [14] 1 | [16] 1.05 | [17] 1.05 | [18] 1.1 | [19] 1.06 | [20] 1.01 | [21] 1.01 | [22] 1 | [23] 1.02 | [24] 1.03 | [25] 1.04 | [26] 1.03 | [27] 1.17 | [28] 1.02 | [30] 1.05 | [31] 1.04 | [32] 1.04 | [34] 1.01 | [35] 1.07 | [36] 1.04 | [38] 0.994 and 1.02 | [39] 1.03 | [41] 1.02 | [42] 1.04 | [43] 0.978 | [44] 1.05 | [45] 0.928 | [46] 0.963 | [47] 0.995 | [48] 0.995 | [49] 1.04 | [50] 0.953 | [51] 1.04 | [52] 1.03 | [54] 1.01 | [55] 1.06 | [56] 1.05 | [58] 0.998 | [60] 0.998 | [61] 1.02 | [62] 1.03 | [63] 1.06 | [66] 1.06 | [67] 1.05 | [68] 1.02 | [69] 1.05 | [70] 1.02 | S. cerevisiae deletion strains, locus YNL183C, strain NPR1, active compounds read low 0.945 | [71] 1.03 | [72] 1.04 | [73] 1 | [74] 1.03 | [76] 1.05 | [78] 1.02 | [79] 1.11 | [81] 1.03 | [82] 1.03 | [84] 1.01 | [85] 1.02 | [87] 1.03 | [88] 1.05 | [89] 1.06 | [90] 1.06 | [94] 1.02 | [95] 1.04
active: [4] 1.22 [resistant] | [10] 1.12 [resistant] | [15] 1.09 [resistant] | [29] 1.27 [resistant] | [33] 1.19 [resistant] | [37] 1.13 [resistant] | [40] 1.1 [resistant] | [53] 1.09 [resistant] | [57] 1.13 [resistant] | [59] 1.2 [resistant] | [64] 1.16 [resistant] | [65] 1.25 [resistant] | [75] 0.851 | [77] 1.24 [resistant] | [80] 1.08 [resistant] | [83] 1.2 [resistant] | [86] 1.22 [resistant] | [91] 1.23 [resistant] | [92] 1.14 [resistant] | [93] 1.17 [resistant]

N[C@@H](Cc1cc(I)c(Oc2ccc(O)c(I)c2)c(I)c1)C(=O)O
active: [30] 0.846
inactive: [1] 1.02 | [2] 1.01 | [3] 0.998 | [4] 1 | [5] 1.01 | [6] 1.03 | [7] 1.02 | [8] 1.01 | [9] 1 | [10] 1 | [11] 0.986 | [12] 1.01 | [13] 1.02 | [14] 0.982 | [15] 1 | [16] 0.987 | [17] 1 | [18] 1 | [19] 1.01 | [20] 1 | [21] 1 | [22] 0.99 | [23] 1.01 | [24] 1.01 | [25] 0.991 | [26] 1.02 | [27] 0.929 | [28] 1 and 0.914 | [29] 0.99 | [31] 1.01 | [32] 0.999 | [33] 0.994 | [34] 1.01 | [35] 1.02 | [36] 1 | [37] 1 | [38] 0.971 and 0.977 | [39] 1.01 | [40] 1 | [41] 1 | [42] 1.01 | [43] 0.864 | [44] 0.996 | [45] 0.979 | [46] 1.01 | [47] 1.03 | [48] 1.03 | [49] 1.01 | [50] 0.967 | [51] 0.978 | [52] 1.01 | [53] 0.999 | [54] 1.03 | [55] 0.993 | [56] 0.982 | [57] 1.01 | [58] 1.01 | [59] 1 | [60] 0.951 | [61] 1.01 | [62] 0.981 | [63] 1.01 | [64] 1.01 | [65] 0.984 | [66] 1 | [67] 1.06 | [68] 1.02 | [69] 1.02 | [70] 1.01 | [71] 1 | [72] 1.01 | [73] 0.995 | [74] 1 | [75] 0.939 | [76] 1.02 | [77] 0.996 | [78] 0.992 | [79] 1.15 | [80] 0.996 | [81] 1.01 | [82] 1 | S. cerevisiae deletion strains, locus YOR136W, strain idh2, active compounds read low 1 | [83] 1 | [84] 0.963 | [85] 1.01 | [86] 0.998 | [87] 1.05 | [88] 1.01 | [89] 0.964 | [90] 1.01 | [91] 1.01 | [92] 1.01 | [93] 1 | [94] 0.984 | [95] 1.01
